Structures are written as SMILES. Values joined by “and” are separate entries in the source; they are usually repeats but may differ in a detail not shown here. Equal entries are not always repeated. Compounds without any hit were thinned out: in the full panel of roughly 83,000, 20% have a hit.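 48-hour exposure, single concentration, 96-well plates; percent growth endpoint where 0 means no net growth. Active: below 10.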 Some structures have more than one record in an assay (separate samples or runs), and their calls can disagree. Active and inactive are the calls of the source.

For one assay, the system named is UACC-62 melanoma. Put plainly: NCI-60 one-dose screen, 48 h (100 = growth as untreated, 0 = no growth, -100 = all killed). Particulars: 10 µM. Here is the method: Growth inhibition of the UACC-62 human tumor cell line is measured as a screen for anti-cancer activity. Cells are grown in 96 well plates and exposed to the test compound for 48 hours. Compounds are tested at a single concentration, which is 10^-5 M for most compounds. The reported endpoint is percent growth (GI% or GIPRCNT), where numbers from 0 - 100% represent growth inhibition, and numbers from -100% - 0 represent cell death. For example, a value of 40 represents 60% growth inhibition. A value of 0 means no net growth occurred over the course of the experiment. A value of -40 indicates 40% of cells at the beginning of the experiment died by the end of the experiment. A value of -100 means all cells are dead at the end of the experiment.
NCI-60 Human Tumor Cell Lines Screen was performed using the standard one-dose NCI protocol, which is described in more detail at https://dtp.cancer.gov/discovery_development/nci-60/default.htm.
Compounds with GIPRCNT values below 10 were considered active. Activity score was based on GIPRCNT using the following formula: […]
Score is 0 for GIPRCNT values of 100 or above, 50 for GIPRCNT values of 0, and 100 for GIPRCNT values of -100.
Regarding `O=C(O)c1sccc1O`, the growth was 56.5% (inactive).

The same assay, now with this note: 10 µM unless noted.
With `O=S1(=O)CC(Br)C(Br)C1` (stereo not given), the growth was 86.5% (inactive) and 93.4% (inactive). The same measure, in the same setting: as for `COC(=O)/C=C/c1cc(O)c2c(c1)C(C(=O)OC)C(c1ccc(O)c(O)c1)O2` (stereo not given), the figure is 25.9% (inactive) and 31.2% (inactive); as for `OC(CSc1ccccc1)CN1CCN(c2cccc(Cl)c2)CC1` (stereo not given), 92.2% (inactive) and 96.9% (inactive).

Take `CC12CCC(CC1)C(C)(C)O2`: the growth is 103% (inactive).

With `O=C1c2cccnc2-c2nccc3ccnc1c23`, the growth was -95.5% [100 µM] (active) and -100% [100 µM] (active). The same measure, in the same setting: in the case of `CC1OC23CCCCC2C(C#N)(C#N)C1(C#N)C(=N)O3` (stereo not given) it was -14.6% [100 µM] (active); in that of `Nc1cc2c(cc1N)-c1ccccc1C2`, 85.3% (inactive) and 109% (inactive). The same measure, in the same setting: in the case of `N#CC(C#N)=C/C=C/c1cccc([N+](=O)[O-])c1` it was -51.7% (active) and -61.6% (active). The same measure, in the same setting: as for `ClC/C=C/CSc1ncnc2nc[nH]c12`, the figure is 99.9% (inactive) and 103% (inactive). Consider `O=C(/C=C/c1ccccn1)c1ccccc1O`, for which the growth was 77.5% (inactive) and 81.6% (inactive).

On to `NC(=S)NS(=O)(=O)c1ccc(N)cc1`, for which the growth is 119% (inactive). Still for that read-out and setting: as for `Cn1c(=O)c2[nH]c(CCCCCCCCc3nc4ccccc4[nH]3)nc2n(C)c1=O`, the figure is 59.1% (inactive); as for `O=C(Nc1cccc(Cl)c1)c1cc2ccccc2cc1O`, 13.8% (inactive) and 18.4% (inactive).

For the molecule `O=CC(O)C(O)C(O)CO` (stereo not given), the growth is 96.6% (inactive) and 117% (inactive). In the case of `COC(=O)C(/C(=N/NC(N)=O)C(=O)Nc1ccc(C)cc1)c1nc2ccc([N+](=O)[O-])cc2[nH]c1=O` (stereo not given), the growth was 61.4% [100 µM] (inactive) and 23.2% [100 µM] (inactive).

For `COc1cc2c(c(OC)c1OC)-c1ccc(OC)c(=O)cc1[C@@H](NC(C)=O)CC2`, the growth was 36.9% (inactive) and 40.9% (inactive) and 19.1% (inactive). On the same count and under the same terms, in the case of `CC[N+](CC)(CC(=O)Nc1c(C)cccc1C)Cc1ccccc1` it was 81.6% (inactive) and 93.2% (inactive). As for `COc1cc([C@H]2OC[C@@H]3C(c4cc(OC)c5c(c4)OCO5)OC[C@H]23)cc(OC)c1OC` (stereo not given in full), the growth was 66.5% [100 µM] (inactive) and 25.8% [100 µM] (inactive). With `CCOC(=O)C(=O)C(CCC(=O)c1ccc2ccccc2c1O)C(=O)OCC` (stereo not given), the growth is 85.4% [100 µM] (inactive) and 81.5% [100 µM] (inactive). The same measure, in the same setting: as for `Cc1ccc(OCC2OC(n3cnc4nc(Cl)nc(Cl)c43)CC2Oc2ccc(C)cc2)cc1` (stereo not given), the figure is -72.2% [100 µM] (active) and -100% [100 µM] (active).

`COc1ccccc1C(C)=O`: the growth was 109% (inactive) and 108% (inactive).

Turning to `CC(C)(C)c1cc(C2COC(=O)COCCOCC(=O)OCCOCCO2)cc(C(C)(C)C)c1O` (stereo not given), the growth is 24.1% [100 µM] (inactive) and -65.6% [100 µM] (active).

`COc1cc2nc(N3CCN(C(=O)C4COc5ccccc5O4)CC3)nc(N)c2cc1OC` (stereo not given): the growth is 102% (inactive) and 101% (inactive) and 103% (inactive).

In the case of `Nc1cc(-c2cccc(OC(F)(F)F)c2)nc2ccc(N3CCCC3)cc12`, the growth is 8.8% (active) and 27.2% (inactive) and 38.7% (inactive).

Turning to `CC(=O)Nc1ccc(O)cc1`, the growth is 99.9% (inactive) and 102% (inactive) and 106% (inactive). Same read-out and setting: in the case of `O=C1NC(=O)C2(CCc3ccccc32)N1` (stereo not given) it was 100% (inactive) and 96.7% (inactive); in that of `N#CC(=S)Nc1ccc(F)cc1`, 8.57% [100 µM] (active) and 0.965% [100 µM] (active). Still for that read-out and setting: in the case of `c1ccc2cc(C[n+]3ccn(Cc4ccc5ccccc5n4)c3)ccc2c1` it was -1.09% (active) and 10.6% (inactive); in that of `Nc1ncnc2c1ncn2C1CC(O)C(CO)O1` (stereo not given), 104% (inactive) and 105% (inactive); in that of `CO/C(N)=C(\C#N)N=Cc1ccc2ccccc2c1`, -20.4% [100 µM] (active) and 1.77% [100 µM] (active). For the molecule `Nc1ccc(N=Nc2ccc(S(=O)(=O)O)cc2)cc1S(=O)(=O)O`, the growth is 104% (inactive) and 94.8% (inactive). Still for that read-out and setting: as for `COc1ccc2cc1Oc1ccc(cc1)CC1c3cc(OC)c(cc3CCN1C)Oc1c(OC)c(OC)cc3c1C(C2)N(C)CC3` (stereo not given), the figure is -46.8% [75 µM] (active) and -87.8% [75 µM] (active). Same read-out and setting: in the case of `C[C@@H]1C[C@](O)([C@@H](C)Cl)C(=O)O[C@@H]2CCN3CC=C(COC(=O)[C@]1(C)O)[C@H]23` it was 77.3% [100 µM] (inactive) and 83.1% [100 µM] (inactive); in that of `CC(=O)NC(Cc1ccccc1)C(=O)Oc1ccc2ccccc2c1` (stereo not given), 98.8% (inactive) and 99.8% (inactive); in that of `O=C(Oc1cccc(OC(=O)c2ccccc2)c1)c1ccccc1`, 96.1% (inactive) and 100% (inactive). On the same count and under the same terms, as for `O=[N+]([O-])c1ccc(N/N=C\c2cc(Br)ccc2O)nc1`, the figure is 1.29% (active) and -17.2% (active); as for `OCc1ccccn1`, 103% (inactive). Take `CCOc1ccc2cc(-c3nn(CC4CCN(C)CC4)c4ncnc(N)c34)ccc2c1`: the growth is -24.5% (active).

The same assay, now with this note: 100 µM.
Turning to `O=C(O)c1sccc1O`, the growth is 0.233% (active).

For the origin of these results see PubChem BioAssay (NCI).
